The campaign covered roughly 39,000 compounds. About 3,300 (8.5%) were called active. Shown is part of a subset that was picked to be rich in actives.
These compounds were tested on HepG2 (assay: cytotoxicity call (relative viability < 0.9)). Conditions: 10 µM.

SMILES	cytotoxicity call
Cc1ccc(S(=O)(=O)Nc2cccc3c2O[C@@H](CN(C)Cc2ccc(-c4ccccc4)cc2)[C@@H](C)CN([C@@H](C)CO)C3=O)cc1	inactive
COc1ccc(NC(=O)N(C)C[C@H]2OCCCC[C@@H](C)Oc3ccc(NC(=O)Nc4c(C)noc4C)cc3C(=O)N([C@@H](C)CO)C[C@H]2C)cc1	inactive
C[C@H]1CN([C@@H](C)CO)C(=O)Cc2cc(NS(C)(=O)=O)ccc2O[C@@H]1CN(C)S(=O)(=O)c1cccs1	inactive
O=CN[C@H](Cc1ccccc1)C(=O)O	inactive
COc1ccc(NC(=O)N(C)C[C@@H]2OCCCC[C@@H](C)Oc3ccc(NC(=O)NC4CCCCC4)cc3C(=O)N([C@@H](C)CO)C[C@@H]2C)cc1	inactive
C[C@@H]1CN([C@@H](C)CO)C(=O)c2cccc(NS(=O)(=O)c3cn(C)cn3)c2O[C@@H]1CN(C)S(C)(=O)=O	inactive
C[C@@H]1CCCCO[C@@H](CN(C)Cc2ccc(C(F)(F)F)cc2)[C@@H](C)CN([C@H](C)CO)C(=O)c2cc(NS(=O)(=O)c3ccc(F)cc3)ccc2O1	active
CC(Cc1ccc(O)c(O)c1)(NN)C(=O)O (stereo not given)	active
C[C@@H]1CN([C@H](C)CO)C(=O)CCCn2cc(nn2)CO[C@@H]1CN(C)C(=O)Nc1ccc2c(c1)OCCO2	inactive
Nc1nc(=O)c2nc(CNc3ccc(C(=O)NC(CCC(=O)O)C(=O)O)cc3)cnc2[nH]1 (stereo not given)	inactive
Nc1cc(=O)[nH]c(=O)n1Cc1ccccc1	inactive
Cc1cc(C(=O)Nc2cccc3c2O[C@@H](CN(C)S(=O)(=O)c2cccs2)[C@@H](C)CN([C@H](C)CO)C3=O)n(C)n1	inactive
COc1ccc(NC(=O)Nc2ccc3c(c2)C(=O)N([C@@H](C)CO)C[C@H](C)[C@H](CN(C)C(=O)NC2CCCCC2)OCCCC[C@@H](C)O3)cc1	inactive
C[C@@H]1CCCCO[C@H](CN(C)C(=O)Cc2ccccc2)[C@H](C)CN([C@H](C)CO)C(=O)c2cc(NS(=O)(=O)c3ccc(F)cc3)ccc2O1	inactive
C[C@H]1CN([C@@H](C)CO)C(=O)c2cc(NC(=O)CCC(F)(F)F)ccc2O[C@H]1CN(C)Cc1ccc(C(F)(F)F)cc1	inactive
C[C@H]1CN([C@@H](C)CO)C(=O)c2cccc(NC(=O)C3CC3)c2O[C@H]1CN(C)Cc1ccc2c(c1)OCO2	inactive
Cc1ccc(S(=O)(=O)Nc2ccc3c(c2)C(=O)N([C@@H](C)CO)C[C@H](C)[C@@H](CN(C)S(=O)(=O)c2ccc(Cl)cc2)OCCCC[C@@H](C)O3)cc1	inactive
C[C@H](CO)N1C[C@H](C)[C@H](CN(C)C(=O)CCCN(C)C)OCc2cn(nn2)CCCC1=O	inactive
